Source: PubChem (several laboratories)
SMARCA2 activ – activators of SMARCA2 function. 1% of 370,000 active. AID 652017. MG213 cells, MMTV-luciferase reporter, dexamethasone, overnight. activation, % at 9.1 µM; in the data active = activation above about 7.8%
FXN GAA850 act – increases GAA850 frataxin promoter reporter activity. HEK293 lucGAA850 FXN promoter luciferase reporter, 24 h; percent of 10 µM SAHA response. activation, % at 6 µM. 0.56% of 360,000 active;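 active = activation above the average of all compounds screened plus 3 SD, cutoff fixed separately per campaign, cut at about 7.5% in these data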
proKLK7 act – proKLK7 (human) activation, primary screen. P49862. purified proKLK7, EDANS-DABCYL substrate fluorescence; 100% is mature enzyme control, 0% vehicle. activation, % at 7 µM. 0.9% of 370,000 active. AID 652039;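 active = activation above the mean of all tested compounds plus 3 SD, computed per campaign excluding outliers beyond control limits, cut at about 13% in these data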
FAS-TE inh – inhibitors of human fatty acid synthase thioesterase domain; P49327; recombinant FAS-TE, OMFH fluorogenic substrate, fluorescence endpoint; inhibition, % at 15 µM; 0.67% of 360,000 active;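 active = compounds whose normalised, plate-corrected inhibition of enzyme fluorescence in the single-dose primary screen is 50% or more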
FAS-TE inh conf – FAS thioesterase (human) inhibition, confirmation | shares compounds with FAS-TE inh | recombinant FAS-TE, OMFH fluorogenic substrate, fluorescence | inhibition, % at 15 µM | 45% of 2,300 active;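 active = compounds inhibiting the enzyme by at least 50% at 15 µM in any one of the replicates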
Of the large screens only hits and unclear results are named; the others gave an inactive call (follow-up assays come after a bar, where shown). Most compounds without a hit are left out; they make up all but 2.9% or so of the library.

COc1cc(/C=C/C(=O)Nc2ccc(N3CCCCC3)c(S(=O)(=O)Nc3ccccc3Cl)c2)cc(OC)c1OC	FAS-TE inh 58 | FAS-TE inh conf inactive
Cc1ccccc1S(=O)(=O)N1C[C@H]2[C@H]3C(=O)N(C4CCCCC4)C(=O)[C@H]3CC(=O)[C@H]2[C@@H]1c1ccc(Cl)cc1	FAS-TE inh 73 (no result: FXN GAA850 act) | FAS-TE inh conf inactive
COc1ccc2nc(N3CCCCC3)c(/C=C3\SC(=S)NC3=O)cc2c1	FAS-TE inh 62 | FAS-TE inh conf inactive
C[C@H](O)[C@@H]1CN2CCc3c([nH]c4ccccc34)[C@@H]2C[C@@H]1N(C)C(=O)Nc1cccc2ccccc12	none (no result: FXN GAA850 act)
COc1cccc(CNC(=O)c2cc(S(=O)(=O)N3CCCCC3)ccc2C)c1	none
CCCc1nnc(NC(=O)c2ccncc2)s1	none
COc1ccc(NC(=O)CN(C)C(=O)CN2C(=O)NC3(CCCCC3)C2=O)cc1	none
Cc1cc(C)c(-c2csc(NC(=O)c3cc([N+](=O)[O-])ccc3N3CCOCC3)n2)c(C)c1	FAS-TE inh 65 | FAS-TE inh conf inactive
O=[N+]([O-])c1ccc(NNC(=S)Nc2ccccc2)cc1	none (no result: SMARCA2 activ, proKLK7 act)
C[C@]12C(=O)N(c3ccc(C(F)(F)F)cc3)C(=O)N1[C@H]1c3ccccc3OC[C@@H]1[C@H]2c1ccccc1	FAS-TE inh 81.8 | FAS-TE inh conf inactive
CCc1nc2c(OCCOc3ccc(F)cc3)cccn2c1N(C)C(=O)c1cccs1	none
Cc1nc(Sc2ccccc2)c(C#N)c(C)c1[N+](=O)[O-]	FAS-TE inh 59 | FAS-TE inh conf 46
Cc1cccn2c(=O)c3cc(C#N)c(=NC(=O)c4cccs4)n(CCCOC(C)C)c3nc12	FAS-TE inh 52 | FAS-TE inh conf inactive
Cc1ccc(-c2nnc(N(C)C(=O)c3cccnc3)s2)cc1	none
O=C(Nc1ccc(O)c(-c2nc3ccccc3s2)c1)c1cccs1	none
CC1(C(=O)N2Cc3ccccc3C2)CCN1C(=O)Cc1ccccc1 (stereo unspecified)	none
COc1ccccc1-c1cc(SC)c(C#N)c(=O)o1	FAS-TE inh 55 | FAS-TE inh conf 47
COC(=O)C1CN(C2CC2)CCS(=O)(=O)N1Cc1cn(Cc2ccc(OC)cc2)nn1 (stereo unspecified)	none (no result: FXN GAA850 act, FAS-TE inh)
Cc1ccc(-c2cc(C(F)F)n3ncc(C(=O)Nc4c(C)nn(Cc5ccccc5Cl)c4C)c3n2)cc1	FAS-TE inh 50 | FAS-TE inh conf inactive
CN1C(=O)/C(=C/c2cc(N=Nc3ccccc3)ccc2O)SC1=S	FAS-TE inh 58 | FAS-TE inh conf inactive
C[C@@H]1CCCCO[C@H](CN(C)S(=O)(=O)c2cccs2)[C@@H](C)CN([C@H](C)CO)C(=O)c2cc(NC(=O)C3CCCCC3)ccc2O1	none
CCOc1ccc2[nH]c(=O)c(CN(CCN3CCCC3)C(=S)Nc3ccccc3OC)cc2c1	none
CCOc1ccc2nc(NC(NC(C)=O)(C(=O)OC)C(F)(F)F)sc2c1 (stereo unspecified)	none
Cc1ccc2nc(N/C(N)=N/S(=O)(=O)c3ccc([N+](=O)[O-])cc3)nc(C)c2c1	FAS-TE inh 67 | FAS-TE inh conf 55
C[C@@H]1CCCCO[C@@H](CN(C)S(=O)(=O)c2cccs2)[C@@H](C)CN([C@H](C)CO)C(=O)c2cc(NS(=O)(=O)c3ccccc3)ccc2O1	FAS-TE inh 62.7 | FAS-TE inh conf inactive
Cc1ccc(-n2c(=O)c(C#N)cc3c(=O)n4ccccc4nc32)cc1	none
Cc1ccc(C2CC(c3cccs3)=NN2C(=O)CSc2nc(=O)n3cc(C)ccc3n2)cc1 (stereo unspecified)	FAS-TE inh 51 | FAS-TE inh conf inactive
CCOC1=C2CN(S(=O)(=O)c3ccccc3)[C@H](c3ccccc3)C[C@H]2n2c(=O)n(-c3ccccc3)c(=O)n2C1	FAS-TE inh 80 (no result: FXN GAA850 act) | FAS-TE inh conf inactive
Cn1c(=O)n(C)c2cc(NC(=O)c3ccccc3NS(C)(=O)=O)ccc21	none
Fc1c(F)c(F)c(N/N=C/c2c[nH]c3ccccc23)c(F)c1F	FAS-TE inh 51 | FAS-TE inh conf 58
Cc1ccc(CNC(=O)c2c(-c3ccccc3)sc3ccccc23)o1	none
Cc1ccc(-c2nnn(CC(=O)N(CCO)C(C(=O)NC3CCCCC3)c3ccncc3)n2)o1 (stereo unspecified)	none
CCOc1ccc(S(=O)(=O)NCCC(=O)NCCc2ccc(OCC)c(OCC)c2)cc1	none
CCOC1=C2[C@H](c3cccs3)N(S(=O)(=O)c3ccc(C)cc3)C[C@H]2n2c(=O)n(-c3ccccc3)c(=O)n2C1	FAS-TE inh 73 (no result: FXN GAA850 act) | FAS-TE inh conf inactive
Cc1ccc(S(=O)(=O)c2c(C(=O)c3ccccc3)cnc3cc4c(cc23)OCCO4)cc1	FAS-TE inh 70 | FAS-TE inh conf inactive
Cc1ccc(S(=O)(=O)C(C#N)c2nc3ccccc3nc2OCCO)cc1 (stereo unspecified)	none
COc1ccc(C(CNC(=O)c2cccc(NC(=O)c3cccs3)c2)N2CCCC2)cc1 (stereo unspecified)	none
CCOC(=O)CN1N=C(c2ccc(C)cc2)CCC1=O	none
CCOC(=O)c1ccccc1NC(=O)COC(=O)C(CC(C)C)NC(N)=O (stereo unspecified)	none
COc1cccc(NC(=S)N2CCc3cc(OC)c(OC)cc3C2COc2ccc3c(C)cc(=O)oc3c2)c1 (stereo unspecified)	FAS-TE inh 58 | FAS-TE inh conf inactive
Cc1ccc(C(=O)CN(CCC(=O)O)S(=O)(=O)c2ccc([N+](=O)[O-])cc2)cc1	FAS-TE inh 62 | FAS-TE inh conf 79
COc1ccc(C)cc1S(=O)(=O)N(CC(=O)Nc1cc([N+](=O)[O-])ccc1C)c1ccc(C)c(C)c1	FAS-TE inh 65 | FAS-TE inh conf inactive
CCN(CC)C(=O)C1CCCN(c2ccc([N+](=O)[O-])cc2/C=N/NC(=O)c2cccc(Br)c2)C1 (stereo unspecified)	FAS-TE inh 86 | FAS-TE inh conf inactive
CCc1ccc([C@H]2[C@@H]3C(=O)C[C@@H]4C(=O)N(Cc5ccccc5)C(=O)[C@@H]4[C@@H]3CN2S(=O)(=O)c2ccc(C)cc2)cc1	FAS-TE inh 59 (no result: FXN GAA850 act) | FAS-TE inh conf inactive
O=C(c1cnn2c(C(F)F)cc(-c3ccccc3)nc12)N1CCc2ccccc21	none
CC1(c2ccccc2)CC(C)(C)N2C(=O)/C(=C3\SC(=S)NC3=O)c3cccc1c32 (stereo unspecified)	FAS-TE inh 78 | FAS-TE inh conf inactive
CC(=O)c1cn(CC(=O)NCc2ccc3c(c2)OCO3)c2ccccc12	none
Cc1cccc(NC(=O)COc2ccc(/C=C\c3[nH]c(=O)[nH]c(=O)c3[N+](=O)[O-])cc2)c1	none
CCN1C(=O)[C@H]2[C@@H](c3ccc(-c4ccc(Cl)c(Cl)c4)c(OC)c3)N[C@@](Cc3ccccc3)(C(=O)OC)[C@H]2C1=O	FAS-TE inh 70 | FAS-TE inh conf inactive
C=CCn1c(SCc2cc([N+](=O)[O-])cc3c2OCOC3)nc2cc(C(=O)O)ccc2c1=O	FAS-TE inh 83 | FAS-TE inh conf 77
